# From PubChem BioAssay (NCATS)
# Inconclusive results are not listed. Entries that show only a call come without a potency. Unmarked numbers belong to inactive results. Active and inactive are the calls of the source. Unless noted, the call rests on the fitted dose curve; in most records, active means well fitted curve in the direction sought with a large enough effect; inconclusive means small, poorly fitted or top-dose-only effect, or another doubt; inactive means no such curve, though single readings can be large; an effect the other way counts as inactive or inconclusive.
# Tests used:
# [1] = biological target: Tumor susceptibility gene 101 protein (Homo sapiens) (UniProt Q99816); experiment: qHTS Assay for Iinhibitors of HIV-1 Budding by Blocking the Interaction of PTAP/TSG101: Hit Validation (AID 651600); further: nearly all actives have a fitted effect of over 70% in size; further: potency means the concentration at half of the fitted maximal effect
# Chain of Tumor susceptibility gene 101 protein (Homo sapiens) (Q99816 whole entry, looked up, the tested form may be a part): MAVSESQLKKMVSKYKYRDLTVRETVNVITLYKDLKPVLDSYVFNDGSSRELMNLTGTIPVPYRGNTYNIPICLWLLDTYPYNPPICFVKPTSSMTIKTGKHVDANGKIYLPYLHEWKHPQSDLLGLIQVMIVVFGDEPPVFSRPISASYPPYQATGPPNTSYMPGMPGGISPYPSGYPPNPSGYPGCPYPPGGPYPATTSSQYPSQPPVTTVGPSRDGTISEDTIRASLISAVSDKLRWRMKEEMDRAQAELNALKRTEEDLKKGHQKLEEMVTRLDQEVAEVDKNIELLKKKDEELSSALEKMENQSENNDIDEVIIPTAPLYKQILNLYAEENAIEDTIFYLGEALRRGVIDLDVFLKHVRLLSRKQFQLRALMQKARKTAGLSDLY
# Summary of the method: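 Tsg101 binding domain 10 uM + FITC-PTAP peptide 50 nM (final), 10 mM HEPES pH 7.5/0.15 M NaCl/0.01% Tween 20/3 mM EDTA/0.1 mM TCEP; 20 min RT; FP read, FITC filters.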
# [2] = biological target: Rap guanine nucleotide exchange factor 3 (Homo sapiens) (UniProt O95398); experiment: Confirmatory qHTS for antagonist of cAMP-regulated guanine nucleotide exchange factor 3 (EPAC1) (AID 1645880); conditions: EPAC1 Rap1B-BODIPY-GDP exchange, fluorescence; activity, negative = inhibition: at 115 µM (top of the series); further: nearly all actives have a fitted effect of over 55% in size; further: potency means the concentration at half of the fitted maximal effect
# Chain of Rap guanine nucleotide exchange factor 3 (Homo sapiens) (O95398 whole entry, looked up): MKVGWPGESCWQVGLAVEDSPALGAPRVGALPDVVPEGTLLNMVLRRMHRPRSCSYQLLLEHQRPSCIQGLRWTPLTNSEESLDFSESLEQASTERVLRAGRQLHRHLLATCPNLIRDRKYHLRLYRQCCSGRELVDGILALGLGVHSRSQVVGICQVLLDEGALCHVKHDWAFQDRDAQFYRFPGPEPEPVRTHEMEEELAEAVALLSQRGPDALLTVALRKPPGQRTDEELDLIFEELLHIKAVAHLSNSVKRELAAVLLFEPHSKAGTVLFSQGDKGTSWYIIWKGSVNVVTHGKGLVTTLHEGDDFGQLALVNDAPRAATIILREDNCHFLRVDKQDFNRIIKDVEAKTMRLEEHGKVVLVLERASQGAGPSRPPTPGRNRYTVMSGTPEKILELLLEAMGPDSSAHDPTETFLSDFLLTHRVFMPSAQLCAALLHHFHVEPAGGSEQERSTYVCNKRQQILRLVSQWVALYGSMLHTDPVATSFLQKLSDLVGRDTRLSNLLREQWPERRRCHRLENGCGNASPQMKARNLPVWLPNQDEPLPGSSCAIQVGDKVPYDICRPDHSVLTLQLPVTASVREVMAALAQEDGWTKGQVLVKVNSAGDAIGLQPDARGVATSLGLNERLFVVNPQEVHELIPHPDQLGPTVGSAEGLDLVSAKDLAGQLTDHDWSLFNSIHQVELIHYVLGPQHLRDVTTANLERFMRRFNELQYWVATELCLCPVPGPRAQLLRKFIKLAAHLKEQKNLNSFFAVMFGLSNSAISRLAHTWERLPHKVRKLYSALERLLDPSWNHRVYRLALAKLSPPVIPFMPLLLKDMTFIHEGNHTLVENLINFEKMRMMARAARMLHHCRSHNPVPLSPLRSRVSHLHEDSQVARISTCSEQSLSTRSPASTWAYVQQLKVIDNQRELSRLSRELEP
# Summary of the method: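 Nucleotide exchange uses 100 nM EPAC1, 250 nM RAP1B-BODIPY-GDP and 50 uM GDP, with compounds in a concentration-titration series. After 5 min at room temperature, fluorescence (480 nm ex/540 nm em) is read every 5 min for 30 min. Data are normalized to control ATA and DMSO.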
# [3] = biological target: Rap guanine nucleotide exchange factor 4 (Homo sapiens) (UniProt Q8WZA2); experiment: Confirmatory qHTS for agonist of cAMP-regulated guanine nucleotide exchange factor 4 (EPAC2) (AID 1645884);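 further: nucleotide exchange releases bodipy-GDP from Rap1 and this lowers its fluorescence; nearly all actives have a fitted effect of over 65% in size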; further: potency means the concentration at half of the fitted maximal effect
# Chain of Rap guanine nucleotide exchange factor 4 (Homo sapiens) (Q8WZA2 whole entry, looked up): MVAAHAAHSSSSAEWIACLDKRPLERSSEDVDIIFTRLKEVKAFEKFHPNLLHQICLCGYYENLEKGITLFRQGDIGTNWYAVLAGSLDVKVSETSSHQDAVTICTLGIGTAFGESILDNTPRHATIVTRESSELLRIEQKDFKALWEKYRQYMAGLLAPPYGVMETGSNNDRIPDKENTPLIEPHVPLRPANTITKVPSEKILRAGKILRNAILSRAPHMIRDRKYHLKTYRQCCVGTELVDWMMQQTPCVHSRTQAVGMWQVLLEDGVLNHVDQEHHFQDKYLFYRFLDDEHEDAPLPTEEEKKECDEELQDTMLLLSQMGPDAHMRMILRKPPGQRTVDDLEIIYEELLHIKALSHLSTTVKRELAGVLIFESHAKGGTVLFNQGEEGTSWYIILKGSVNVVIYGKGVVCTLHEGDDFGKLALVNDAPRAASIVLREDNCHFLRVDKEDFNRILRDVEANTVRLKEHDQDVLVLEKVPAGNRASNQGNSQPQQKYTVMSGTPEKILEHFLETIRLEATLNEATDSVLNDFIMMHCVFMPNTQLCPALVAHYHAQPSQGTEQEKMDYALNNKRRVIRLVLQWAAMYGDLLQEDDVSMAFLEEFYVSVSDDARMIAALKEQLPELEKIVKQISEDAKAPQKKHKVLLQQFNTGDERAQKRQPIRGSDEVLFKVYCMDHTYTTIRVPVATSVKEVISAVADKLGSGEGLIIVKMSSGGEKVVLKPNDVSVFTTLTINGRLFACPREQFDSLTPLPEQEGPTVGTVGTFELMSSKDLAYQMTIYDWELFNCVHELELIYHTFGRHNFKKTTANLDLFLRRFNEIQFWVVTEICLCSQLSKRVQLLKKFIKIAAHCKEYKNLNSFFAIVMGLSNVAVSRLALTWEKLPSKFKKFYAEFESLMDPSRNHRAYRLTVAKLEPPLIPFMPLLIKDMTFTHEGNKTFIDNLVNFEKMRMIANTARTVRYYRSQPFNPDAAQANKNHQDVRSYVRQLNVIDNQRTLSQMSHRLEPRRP
# [4] = biological target: Rap guanine nucleotide exchange factor 4 (Homo sapiens) (UniProt Q8WZA2); experiment: Confirmatory qHTS for antagonist of cAMP-regulated guanine nucleotide exchange factor 4 (EPAC2) (AID 1645885); further: nearly all actives have a fitted effect of over 25% in size; further: potency means the concentration at half of the fitted maximal effect
# [5] = biological target: Rap guanine nucleotide exchange factor 3 (Homo sapiens) (UniProt O95398); experiment: Counterscreen qHTS for antagonist of cAMP-regulated guanine nucleotide exchange factor 3 (EPAC1) (AID 1645888);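 further: fluorescence loss as bound BODIPY-GDP is released from Rap1B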
# Summary of the method: (§1)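 Rap1B-BODIPY-GDP 250 nM + GDP 50 uM; cpds 7-pt, final 9.74 nM–152 uM (activator mode) or from 7.32 nM upwards (inhibitor mode); RT; FI 480/540 nm at 5 and 30 min, then ± cAMP, reread.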
# [6] = biological target: Rap guanine nucleotide exchange factor 3 (Homo sapiens) (UniProt O95398); experiment: Counterscreen qHTS for agonist of cAMP-regulated guanine nucleotide exchange factor 3 (EPAC1) (AID 1645889); further: nearly all actives have a fitted effect of over 40% in size; further: potency means the concentration at half of the fitted maximal effect
# Summary of the method: as §1
# [7] = Stat Signaling Pathway (AID 446; active means well fitted curve in either direction with a large enough effect, not every such curve was filed as active;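 further: ME-180 cervical cancer cells given 40 pM IL-6 alongside compound; SIE-controlled beta-lactamase reporter measured as 460/530 nm FRET emission ratio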)
# Summary of the method: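 ME-180 SIE-bla cells; overnight plating; cpd + IL-6 40 pM, 5 h, 37 C; LiveBLAzer 2.5 h RT; 460/530 nm emission ratio. Normalized to 300 pM IL-6 and 125 nM JAK inhibitor controls.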
compound,measurement,setting,value
CC1=Nc2ccccc2/C1=C\c1nc(-c2ccc(F)cc2)oc1O,Potency,[1],29.1 µM (active)
same,Potency,[2],inactive
same,Potency,[3],112 µM (active)
same,Potency,[4],inactive
same,Potency,[5],inactive
same,Potency,[6],25.1 µM (active)
Cc1ccc2c(c1C)OC(=O)CC2c1ccccc1 (stereo unspecified),Potency,[2],inactive
same,Potency,[3],inactive
same,Potency,[4],inactive
same,Potency,[5],inactive
same,Potency,[6],inactive
COc1ccc(CN(C)C(=O)CC(c2ccccc2)c2ccccc2)cc1,Potency,[2],inactive
same,Potency,[3],inactive
same,Potency,[4],inactive
same,Potency,[5],inactive
same,Potency,[6],inactive
COc1ccc(N=Cc2sc(O)c3ccccc23)cc1,Potency,[2],inactive
same,activation,[3],"2.81% [at 17.1 µM, percent relative to cAMP agonist control]"
same,Potency,[4],inactive
same,"activity change, negative = inhibition",[5],46.8% [at 30.8 µM]
same,activation,[6],29% [at 30.8 µM]
Cc1ccc2[nH]cc(/C=C/c3cc[n+](C)cc3)c2c1,Potency,[2],inactive
same,Potency,[3],112 µM (active)
same,Potency,[4],inactive
same,Potency,[5],inactive
same,Potency,[6],56.2 µM (active)
CCOC(=O)c1sc2nc3c(SCC(=O)O)cc(C(=O)c4cc(F)ccc4O)cn3c(=O)c2c1C,Potency,[2],9.53 µM (active)
same,Potency,[3],inactive
same,Potency,[4],inactive
same,Potency,[5],inactive
same,Potency,[6],inactive
Cc1cc2nc3c(=O)[nH]c(=O)[nH]c3nc2c([N+](=O)[O-])c1N,Potency,[1],13 µM (active)
same,Potency,[2],inactive
same,Potency,[3],100 µM (active)
same,Potency,[4],inactive
same,Potency,[5],inactive
same,Potency,[6],56.2 µM (active)
CCN(CC)c1ccc2cc(-c3nnc(-c4ccncc4)o3)c(=O)oc2c1,outcome,[7],inactive
same,Potency,[1],inactive
same,Potency,[2],inactive
same,Potency,[3],100 µM (active)
same,Potency,[4],75.7 µM (active)
same,Potency,[5],inactive
COc1cc(/C=C(\C#N)c2nc3ccccc3o2)ccc1O,Potency,[2],inactive
same,activation,[3],"7.08% [at 17.1 µM, percent relative to cAMP agonist control]"
same,Potency,[4],inactive
same,"activity change, negative = inhibition",[5],3.99% [at 30.8 µM]
same,activation,[6],23.5% [at 30.8 µM]
N#CC1=C(N)OC2=C(CC/C2=C\c2ccccc2)C1c1ccccc1 (stereo unspecified),Potency,[2],inactive
same,Potency,[3],112 µM (active)
same,Potency,[4],inactive
same,Potency,[5],inactive
same,Potency,[6],inactive
Cn1nc(-c2ccccc2)c2nc3ccccc3nc21,Potency,[1],16.3 µM (active)
same,Potency,[2],inactive
same,Potency,[3],100 µM (active)
same,Potency,[4],75.7 µM (active)
same,Potency,[5],inactive
same,Potency,[6],inactive
CCOc1ccccc1NC(=O)CSc1nccn1-c1cccc(C)c1,Potency,[2],inactive
same,Potency,[3],inactive
same,Potency,[4],inactive
same,Potency,[5],inactive
same,Potency,[6],inactive
O=C(c1ccccc1)c1ccc(O)cc1O,Potency,[1],5.8 µM (active)
same,Potency,[2],inactive
same,activation,[3],"17% [at 17.1 µM, percent relative to cAMP agonist control]"
same,Potency,[4],inactive
same,"activity change, negative = inhibition",[5],-16.9% [at 30.8 µM]
COC(=O)c1c(NC(=O)c2ccc(S(=O)(=O)N(C)C3CCCCC3)cc2)sc2c1CCN(C)C2,Potency,[2],inactive
same,Potency,[3],inactive
same,Potency,[4],inactive
same,Potency,[5],inactive
same,Potency,[6],89.1 µM (active)
COCCN1C(=O)/C(=C/c2ccc(N3CCCC3)cc2)SC1=S,Potency,[2],inactive
same,Potency,[3],112 µM (active)
same,Potency,[5],inactive
O=c1c(/C=C(\O)c2ccc(F)cc2)nc2ccccc2n1-c1ccccc1,Potency,[1],inactive
same,Potency,[2],inactive
same,Potency,[3],100 µM (active)
same,Potency,[4],inactive
same,Potency,[5],inactive
CSc1ncccc1C(=O)OCc1c(F)cccc1Cl,Potency,[2],inactive
same,Potency,[3],inactive
same,Potency,[5],inactive
CC(=O)Nc1ccc(Nc2c3c4c(cccc4n(C)c2=O)C(=O)c2ccccc2-3)cc1,Potency,[2],inactive
same,Potency,[3],100 µM (active)
same,Potency,[5],inactive
COc1cccc2c1C(=O)c1c(O)c3c(c(O)c1C2=O)CC(O)(C(=O)CO)CC3OC1CC(N(C)C)C(O)C(C)O1 (stereo unspecified),Potency,[1],4.61 µM (active)
same,Potency,[2],inactive
same,activation,[3],"8.33% [at 17.1 µM, percent relative to cAMP agonist control]"
same,Potency,[4],inactive
same,"activity change, negative = inhibition",[5],33.3% [at 30.8 µM]
COc1ccc2noc3c2c1C(=O)c1ccccc1-3,Potency,[2],inactive
same,Potency,[3],112 µM (active)
same,Potency,[4],inactive
same,Potency,[6],20 µM (active)
O=C1CSC(c2ccc(Cl)c(Cl)c2)N1c1nccs1 (stereo unspecified),Potency,[2],inactive
same,Potency,[3],inactive
same,Potency,[5],inactive
O=C(NCCOc1ccc(F)cc1)c1ccccc1SCc1ccccc1,Potency,[2],inactive
same,activation,[3],"7.88% [at 17.1 µM, percent relative to cAMP agonist control]"
same,"activity change, negative = inhibition",[5],18.3% [at 30.8 µM]
Oc1ccc2nnc3c(Br)cnn3c2c1,Potency,[1],16.3 µM (active)
same,Potency,[2],inactive
same,Potency,[3],112 µM (active)
same,Potency,[4],inactive
same,Potency,[5],inactive
Cc1ccccc1C(=O)O/N=C(\c1ccccc1)c1ccccn1,Potency,[2],inactive
same,activation,[3],"8.13% [at 17.1 µM, percent relative to cAMP agonist control]"
same,"activity change, negative = inhibition",[5],3.56% [at 30.8 µM]
